Test results: PubChem BioAssay (NCATS)
Records with an inconclusive call do not appear. Unmarked numbers belong to inactive results. The source made the active and inactive calls. Calls come from the whole dose curve; as a rule, active = well fitted cell-killing curve with a large enough effect; inconclusive = small, poorly fitted or top-dose-only effect, or effect the other way; inactive = no such curve, though single readings can be large or run the other way.

Assay: Viability qHTS for spleen associated tyrosine kinase inhibitor (SYKi) drug resistant MV4-11 cells (AID 1963824); note: nearly all actives have a fitted effect of over 35% in size
Summary of the method: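 SYK-inhibitor-resistant MV4-11 AML cells were seeded at 500 per well onto compound and cultured 72 hours (37 °C, 5% CO2). CellTiter-Glo was then added, and after 10 min at room temperature, luminescence gave viability.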
Potency is the fitted concentration of half-maximal effect.

SMILES | Potency | viability, % of control
CC/C(=C(/c1ccc(/C=C/C(=O)O)cc1)c1ccc2[nH]ncc2c1)c1ccc(F)cc1Cl | 16.6 µM (active) | 
Cc1nc2cc(C(=O)NCc3ccccn3)nn2c(C)c1Cc1cccc(Cl)c1 | 20.6 µM (active) | 
C/C(=C\CCC(C)CCO)C(=O)OC[C@H]1O[C@@H](O[C@@H]2OC=C(C(=O)O)[C@H]3CC[C@](C)(O)[C@@H]23)C(O)[C@@H](O)C1O (stereo partly specified) | inactive | 
COc1cccc(-c2ccc([C@@H](Oc3cc(-c4ccc(C[C@H](N)C(=O)O)cc4)nc(N)n3)C(F)(F)F)cc2)c1 | 20.6 µM (active) | 
CC1(C)CC[C@]2(C(=O)O[C@@H]3O[C@H](CO)[C@@H](O)[C@H](O)[C@H]3O)CC[C@]3(C)C(=CCC4[C@@]5(C)CC[C@H](O[C@@H]6O[C@H](C(=O)O)[C@@H](O)[C@H](O)[C@H]6O)C(C)(C)C5CC[C@]43C)C2C1 (stereo partly specified) |  | 98% [at 9.25 µM]
CC1(C)CC(=O)C2=C(C1)NC(=S)NC2c1cccc(O)c1 (stereo unspecified) | 0.58 µM (active) | 
